{
  "source": "PubChem BioAssay (NCI)",
  "note": "Where “and” joins values, the source holds several entries; their conditions need not be identical. Identical values can stand only once. This is part of a sample that, as a whole, favours compounds with a hit. Of some 83,000 tested, about 20% had one in any assay.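 Activity criterion: percent growth below 10, measured after cells in 96-well plates were exposed to a single compound concentration for 48 hours.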 Values without a mark were called inactive. Calls of active or inactive are those of the source.",
  "data": [
    {"tested_on": "NCI-H226 lung", "test": "NCI-60 one-dose screen, 48 h (100 = growth as untreated, 0 = no growth, -100 = all killed)", "details": "10 µM", "protocol": "Growth inhibition of the NCI-H226 human Non-Small Cell Lung tumor cell line is measured as a screen for anti-cancer activity. Cells are grown in 96 well plates and exposed to the test compound for 48 hours. Compounds are tested at a single concentration, which is 10^-5 M for most compounds. The reported endpoint is percent growth (GI% or GIPRCNT), where numbers from 0 - 100% represent growth inhibition, and numbers from -100% - 0 represent cell death. For example, a value of 40 represents 60% growth inhibition. A value of 0 means no net growth occurred over the course of the experiment. A value of -40 indicates 40% of cells at the beginning of the experiment died by the end of the experiment. A value of -100 means all cells are dead at the end of the experiment.\nNCI-60 Human Tumor Cell Lines Screen was performed using the standard one-dose NCI protocol, which is described in more detail at https://dtp.cancer.gov/discovery_development/nci-60/default.htm.\nCompounds with GIPRCNT values below 10 were considered active. Activity score was based on GIPRCNT using the following formula: […]\nScore is 0 for GIPRCNT values of 100 or above, 50 for GIPRCNT values of 0, and 100 for GIPRCNT values of -100.", "values": [
      {"smiles": "CC[C@@H](C)[C@@H]1NC(=O)C(NC(=O)C(CC(C)C)N(C)C(=O)C2CCCN2C(=O)C(C)O)C(C)OC(=O)C(Cc2ccc(OC)cc2)N(C)C(=O)C2CCCN2C(=O)C(CC(C)C)NC(=O)C(C)C(=O)C(C(C)C)OC(=O)C[C@H]1O", "note": "(stereo not given in full)", "growth": "-58.9% (active)"},
      {"smiles": "Cc1cc(C)c(C[N+](C)(C)C)c(C)c1C", "growth": "11.7%"},
      {"smiles": "CCCCCCCC[N+]12CN3CN(CN(C3)C1)C2", "growth": "98.2%"},
      {"smiles": "C[C@]12CC[C@H]3[C@@H](CCC4=CC(=O)CC[C@@H]43)[C@@H]1CC[C@@H]2OC(=O)N(CCCl)N=O", "growth": "55.8%"},
      {"smiles": "Cc1ccc(C(=O)C2C(c3ccccc3)N2C2CCCCC2)cc1", "note": "(stereo not given)", "growth": "100% and 94.7%"},
      {"smiles": "NC(=O)c1cc([N+](=O)[O-])c(Cl)c([N+](=O)[O-])c1Cl", "growth": "59.7%"},
      {"smiles": "O=S(=O)(F)c1ccc(Cl)cc1", "growth": "109%"},
      {"smiles": "COC12C(COC(N)=O)C3=C(C(=O)C(C)=C(N)C3=O)N1CC1C2N1C", "note": "(stereo not given)", "growth": "64.2%"},
      {"smiles": "COc1ccc(/C=C\\[N+](=O)[O-])cc1OC", "growth": "101% and 77.5%"},
      {"smiles": "CC(=O)Nc1c2sscc-2n(C)c1=O", "growth": "-100% (active)"},
      {"smiles": "[Cl][Hg][c]1ccc2ccccc2c1", "growth": "-20.6% (active)"},
      {"smiles": "COC12c3c(C)cc(O)c4c(=O)occ(c34)C(=O)C1C13COC(=O)c4c(O)cc(C)c(c41)C(=O)C2C3OC(C)=O", "note": "(stereo not given)", "growth": "100%"},
      {"smiles": "C/C(=C\\c1ccc(Cl)c(Cl)c1)[N+](=O)[O-]", "growth": "98.1%"},
      {"smiles": "O=c1[nH]c2ccccc2n1C1CCN(CCCC(c2ccc(F)cc2)c2ccc(F)cc2)CC1", "growth": "92.1% and 61.6%"},
      {"smiles": "COc1cc([C@@H]2c3cc4c(c(O)c3C[C@H]3COC(=O)[C@@H]32)OCO4)cc(OC)c1OC", "growth": "48.8%"},
      {"smiles": "COS(=O)(=O)c1ccccc1", "growth": "107%"},
      {"smiles": "O=[N+]([O-])c1cc[n+]([O-])c2ccccc12", "growth": "-17.8% (active)"},
      {"smiles": "C[C@@H]1C[C@@H]([C@H](O)CC2CC(=O)NC(=O)C2)C(=O)[C@@H](C)C1", "growth": "11.6%"},
      {"smiles": "O=C1C=Cc2ccccc2C1=O", "growth": "100%"},
      {"smiles": "C#CC1(O)CCC(C(C)(C)C)CC1", "note": "(stereo not given)", "growth": "111%"},
      {"smiles": "O=C(CBr)Nc1ccc(Cl)cc1", "growth": "91.2%"},
      {"smiles": "C=NCC#N", "growth": "107% and 99.3%"},
      {"smiles": "Oc1ccccc1-c1ccccc1", "growth": "104% and 99.3%"},
      {"smiles": "Cc1ccc(NC(=O)CBr)cc1", "growth": "103%"},
      {"smiles": "O=[N+]([O-])/C=C/c1ccc(Cl)cc1[N+](=O)[O-]", "growth": "89.5%"},
      {"smiles": "COC1CC2C=C(C)/C=C/C=C/C(=O)NC(c3ccccc3)C/C=C/CCC(O)CC(=O)C2=C1O", "note": "(stereo not given)", "growth": "-61.6% (active)"},
      {"smiles": "CC/C(=C/c1ccc(OC)cc1OC)[N+](=O)[O-]", "growth": "111%"},
      {"smiles": "COc1cc2c(cc1OC)C13CCN4CC5=CCOC6CC(=O)N2C1C6C5CC43", "note": "(stereo not given)", "growth": "95.9% and 95.7%"},
      {"smiles": "COc1ccc2c(ccc3oc([N+](=O)[O-])cc32)c1", "growth": "-4.88% (active)"},
      {"smiles": "Cc1cc([N+](=O)[O-])c2ccccc2[n+]1[O-]", "growth": "-4.63% (active) and -12.9% (active)"},
      {"smiles": "CCOP(=O)(OCC)C(O)c1ccccc1Cl", "note": "(stereo not given)", "growth": "98.1%"},
      {"smiles": "Oc1c(I)cc(I)cc1I", "growth": "98.6%"},
      {"smiles": "CC1CCC2(OC1)OC1C(O)C3C4CCC5CC(OC6OC(CO)C(OC7OC(CO)C(O)C(OC8OCC(O)C(O)C8O)C7OC7OC(CO)C(O)C(OC8OC(CO)C(O)C(O)C8O)C7O)C(O)C6O)C(O)CC5(C)C4CCC3(C)C1C2C", "note": "(stereo not given)", "growth": "-50.1% (active)"},
      {"smiles": "CS(=N)(=O)CCC(N)C(=O)O", "note": "(stereo not given)", "growth": "101%"},
      {"smiles": "[Cl][Hg][c]1ccc(Cl)s1", "growth": "50.1%"},
      {"smiles": "NC(=O)c1cc([N+](=O)[O-])c(Cl)c([N+](=O)[O-])c1", "growth": "102%"},
      {"smiles": "ClCc1ccc2ccccc2n1", "growth": "78.2%"},
      {"smiles": "O=C1C(=O)c2ccccc2-c2ccccc21", "growth": "-88.3% (active)"},
      {"smiles": "CC/C(=C/c1ccc(OC)cc1)[N+](=O)[O-]", "growth": "-12.5% (active)"},
      {"smiles": "CC(C)c1cc([N+](=O)[O-])cc([N+](=O)[O-])c1O", "growth": "102%"}
    ]}
  ]
}
